Measurements: PubChem BioAssay (NCATS)
Inconclusive results are not listed. A call without a number means that no potency is given here. Calls of active or inactive are those of the source. The call rests on the fitted dose curve; in most records, active means well fitted cell-killing curve with a large enough effect; inconclusive means small, poorly fitted or top-dose-only effect; inactive means flat fitted curve, though single readings scatter.

assay: Cell Viability - LYMP2-022 (AID 987); conditions: LYMP2-022 lymphoblastoid cell viability; series mostly up to 92.2 µM; further: nearly all actives have a fitted effect of over 55% in size
In short: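 qHTS: human lymphoblastoid cells 2500/well; 5 hr 37 C; cpd added; 24 hr 37 C; CellTiter-Glo, 30 min RT; luminescence. AC50 via Hill fit; tetraoctylammonium bromide positive ctrl.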

Compound | Potency
Cc1ccc(CO)cc1 | inactive
Cc1cc([N+](=O)[O-])ccc1N | inactive
Nc1nc2ccccc2[nH]1 | inactive
NC(=O)c1ccccc1[N+](=O)[O-] | inactive
Oc1cccc(Nc2ccccc2)c1 | inactive
O=C(O)c1cccc(Cl)c1Cl | inactive
Nc1cccc2c(=O)[nH][nH]c(=O)c12 | inactive
CCOc1cccc(N)c1 | inactive
ICCc1ccccc1 | inactive
FC(F)(F)c1cccc(Cl)c1 | inactive
CCOc1ccccc1N | inactive
C=CC(=O)NC(C)C | inactive
Cc1ccc2cccnc2c1 | inactive
CCCCCCO | inactive
CC(=O)Nc1ccccc1C | inactive
COc1ccc(N=[N+]([O-])c2ccc(OC)cc2)cc1 | inactive
CNc1ccccc1 | inactive
Oc1c(Cl)ccc(Cl)c1Cl | inactive
CN(C)CCCNCCCN | inactive
ClC/C=C/CCl | inactive
O=C(Cl)c1cccc([N+](=O)[O-])c1 | inactive
Cc1cccc(C(=O)O)c1 | inactive
Cc1ccc2ncccc2c1 | inactive
Nc1cccc(C(F)(F)F)c1 | inactive
O=Cc1ccc(C(=O)O)cc1 | inactive
NC(=O)/N=N/C(N)=O | inactive
CNC(=O)c1ccccc1 | inactive
O=[N+]([O-])c1cccc(C(F)(F)F)c1 | inactive
CCC(C)(C)OC | inactive
NC(N)=S | inactive
